Many of the other results were omitted from the sample, so hits are more common in it than they were.
Sm TGR inh: blocks Schistosoma mansoni thioredoxin glutathione reductase; AID 485364; purified TGR, DTNB reduction, TNB absorbance 405 nm; 360,000 compounds, 3% hits; Q962Y6; Potency, µM (highest dose often 114 µM), for inactives: top-dose activity change, negative = inhibition, actives largely listed as inhibitors; note: potency is the fitted concentration of half-maximal effect; % is set by controls: 0 for no effect and ±100 for the full control effect; nearly all actives have a fitted effect of over 60% in size
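Kinetic colorimetric format: TGR-catalysed, NADPH-driven DTNB reduction monitored via TNB absorbance. Enzyme dispensed at 20 nM; compound exposure 15 min at room temperature before reaction start.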
TbPYK inhibitor: inhibitors of Trypanosoma brucei pyruvate kinase | 410,000 compounds, 0.12% hits | AID 624173 | TbPYK enzyme, Kinase-Glo Plus ATP luminescence, 45 min | Q57TT1 | Potency, µM (highest dose often 76.8 µM), for inactives: top-dose activity, negative = inhibition, actives largely listed as inhibitors; note: potency is the fitted concentration of half-maximal effect; % is set by controls: 0 for no effect and ±100 for the full control effect; nearly all actives have a fitted effect of over 50% in size
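ADP (130 uM final) triggers the TbPYK reaction after compound addition; incubation is 45 min at room temperature. Kinase-Glo Plus is then added and luminescence imaged. Normalized data are fitted to concentration-effect curves.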
Shiga inhibitor: Shiga toxin inhibition; inhibition, % at 38.7 µM; AID 2315; 290,000 compounds, 9.2% hits; Vero cells, Shiga toxin protein synthesis inhibition reporter; in the data active = inhibition mostly above about 28%, no sharp cut-off; inactive = mostly below about 43%; note: 0% is about no effect
Giardia FBPA inh: Giardia lamblia aldolase inhibition; A8B2U2; purified Giardia FBPA; Potency, µM (series often up to 59.6 µM), inactives show top-dose activity, negative = inhibition, actives largely listed as inhibitors; 290,000 compounds, 0.71% hits; AID 2451; note: potency is the fitted concentration of half-maximal effect; % is set by controls: 0 for no effect and ±100 for the full control effect; nearly all actives have a fitted effect of over 55% in size
Target sequence (A8B2U2 whole entry, looked up): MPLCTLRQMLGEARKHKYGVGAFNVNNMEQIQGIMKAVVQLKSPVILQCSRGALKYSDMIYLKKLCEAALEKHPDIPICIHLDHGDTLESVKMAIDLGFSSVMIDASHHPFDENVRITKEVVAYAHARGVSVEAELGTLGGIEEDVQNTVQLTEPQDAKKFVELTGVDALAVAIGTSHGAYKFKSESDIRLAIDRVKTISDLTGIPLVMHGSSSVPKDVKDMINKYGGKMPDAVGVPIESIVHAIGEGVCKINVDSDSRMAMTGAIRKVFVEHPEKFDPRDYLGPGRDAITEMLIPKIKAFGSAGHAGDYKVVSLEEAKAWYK
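Giardia FBPA (40 nM reagent) was preincubated 10 min at RT with compound (up to 57.5 uM final), then substrate plus GAPDH/TPI/NAD/arsenate coupling system with diaphorase/resazurin was added; resorufin fluorescence (525/598 nm) was read after 20 min.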
LmPK inhibitor: blocks Leishmania mexicana pyruvate kinase activity; purified LmPK, Kinase-Glo ATP luminescence, 1 h; 290,000 compounds, 0.37% hits; Q27686; Potency, µM (top dose mostly 57.5 µM), inactives show top-dose activity change, negative = inhibition, usual class: inhibitors; note: potency is the fitted concentration of half-maximal effect; % is set by controls: 0 for no effect and ±100 for the full control effect
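Screened at intermediate enzyme activity to detect both inhibitors and activators: LmPK at 0.1 nM, with a 0.5 nM enzyme column as activation reference. PEP 0.5 mM, ADP 0.1 mM; ATP detected by luminescence after 1 h.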
CHX counter: affects cycloheximide protein synthesis inhibition readout, counter-screen | cell reporter, cycloheximide protein synthesis inhibition counterscreen | max response, % | AID 2314 | 300,000 compounds, 12% hits; in the data active = max response mostly above about 13%, no sharp cut-off; inactive = mostly below about 14%; note: read at 38.3 µM for the half of the compounds with a filed dose; 0% is about no effect
An asterisk follows results filed as active; ? = inconclusive; . = no result shown; + = active, no number; [ ] = remark or other dose. Unless noted, calls come from the whole dose curve; as a rule, active = well fitted curve in the direction sought with a large enough effect; inconclusive = small, poorly fitted or top-dose-only effect, or another doubt; inactive = no such curve, though single readings can be large; an effect the other way counts as inactive or inconclusive.

SMILES	Sm TGR inh	TbPYK inhibitor	Shiga inhibitor	Giardia FBPA inh	LmPK inhibitor	CHX counter
CC(C)(C)C1CCC(=NNC(=O)c2cc3c(s2)CCCC3)CC1 (stereo not drawn)	-10%	3%	-3	3%	-2%	-2
CCC(=O)Nc1cccc(C2=NOC3(C2)C[C@@H](C(N)=O)N(C(=O)C(c2ccccc2)c2ccccc2)C3)c1 (stereo partly drawn)	-2%	3%	-6	-3%	-2%	-5
COc1ccccc1NC(=O)C1=C(C)Nc2nc(SCc3ccccc3C)nn2C1CC(C)C (stereo not drawn)	0%	-1%	.	.	.	.
CN1CCN(C(=O)c2ccc(CS(=O)(=O)c3c(Cl)cccc3Cl)o2)CC1	-10%	-7%	-2	-2%	-1%	-3
Fc1ccc(NC(=S)NCc2ccccn2)cc1	-11%	-6%	46*	-12%	1%	16*
O=C(CCSCc1ccccc1F)NCCc1ccccc1	1%	-3%	21	3%	-1%	17*
COc1ccc(-c2csc(N3CCOCC3)n2)cc1OC	20%	?	75*	6%	1%	51*
CCOC(=O)N1CCN(S(=O)(=O)c2ccc(C(=O)NNc3nc4c(C)cccc4s3)cc2)CC1	-9%	?	7	-15%	-2%	-2
COc1ccccc1OCCCOc1c(C)cc(C)cc1Br	1%	-5%	19	4%	0%	10
O=C(Nc1ccccc1)Nc1cccc(-c2nnco2)c1	13%	1%	48*	6%	1%	20*
C/C(=N/N1CCN(c2ccccc2)CC1)c1cccc([N+](=O)[O-])c1	-19%	2%	64*	-2%	4%	33*
CC(=O)c1cccc(NC(=O)c2cc(-c3ccco3)nc3ccccc23)c1	25µM*	7%	33*	-1%	0%	13
C#CCNC(=O)/C=C/c1ccc(C)cc1	-27%	-2%	46	-11%	-24%	36*
CC(=O)N1CCN(c2ccc(NC(=O)c3ccco3)cc2Cl)CC1	?	-4%	43*	.	-8%	17*
CC(=O)OCC1=C(C(=O)O)N2C(=O)C(NC(=O)CC(C)c3ccccc3)C2SC1 (stereo not drawn)	28µM*	1%	.	.	.	.
O=C(N/N=C/c1ccc(Cl)s1)c1ccccc1[N+](=O)[O-]	4%	1%	-15	-19%	2%	-2
O=C(c1ccc(S(=O)(=O)N2CCCCC2)cc1)N1CCN(Cc2ccc3c(c2)OCO3)CC1	-13%	1%	23	-3%	3%	-4
Nc1ccc2oc3ccc(N)cc3c(=O)c2c1	6%	-3%	39	?	-12%	38*
CCN(CC)c1ccc(/C=C2\SC(=O)N(C(C)C)C2=O)o1	1.8µM*	?	-10	?	0%	-2
COc1ccc(C(C)=O)c(Oc2nc(CN3CCOCC3)nc3scc(-c4cccs4)c23)c1	-16%	11%	-17	6%	6%	2
CCc1ccc(C(=O)CSc2ncn[nH]2)cc1	0%	?	76*	?	-1%	30*
COc1ccccc1C(=O)Nc1nnc(S(=O)(=O)N2CCOCC2)s1	3%	-7%	16	.	1%	14*
COc1cccc(NC(=O)CN(C)C(=O)CCNC(=O)c2ccccc2OC)c1	.	2%	.	.	.	.
C=CCn1c(=O)c(C(=O)Nc2ccccc2S(N)(=O)=O)c(O)c2ccccc21	2%	-2%	73*	-24%	3%	31*
CCS(=O)(=O)c1ccc(O)c(NC(=O)Nc2cccc3ccccc23)c1	5%	-2%	-5	16%	-8%	-1
SMILES	Sm TGR inh	TbPYK inhibitor	Shiga inhibitor	Giardia FBPA inh	LmPK inhibitor	CHX counter
Cn1nc(C(=O)Nc2ccc3c(c2)OCCO3)cc1C(=O)O	.	-12%	19	0%	?	20*
O=C(N/N=C/c1ccc2ncccc2c1)c1ccco1	-14%	-19%	-2	2%	14µM*	9
CN(C)CCCNC(=S)N(CCN(C)C)Cc1cc2cc3c(cc2[nH]c1=O)OCCO3	45µM*	-1%	23	-4%	2%	-1
O=C(Nc1ncc(S(=O)(=O)c2ccc([N+](=O)[O-])cc2)s1)c1ccc2ccccc2c1	-2%	1%	-5	4%	4%	-2
COc1ccc(Nc2oc(/C=C/c3ccccc3OC)nc2C#N)cc1	-1%	-2%	.	.	.	.
N#CCSc1ccccc1NC(=O)CN1C(=O)C2CC=CCC2C1=O (stereo not drawn)	5%	-7%	.	.	.	.
Cc1ccc2nc(SCC(=O)NCc3ccco3)c(C#N)cc2c1	?	-1%	30	9%	0%	19
COc1ccc(C2=Nn3c(nnc3-c3ccccc3F)SC2)cc1OCC1CC1	.	-11%	.	.	.	.
Cc1ccccc1NC(=O)CSc1nnc2ccc(-c3ccccn3)nn12	-4%	-2%	.	.	.	.
O=C(N/N=C/c1ccc(-c2cccc([N+](=O)[O-])c2)o1)c1cccs1	7%	-7%	6	0%	13%	13*
O=C(NCCc1ccccc1)c1noc2c1CCc1ccccc1-2	25%	6%	39*	1%	4%	19*
CCCCN1CC(O)=C(c2nc3ccccc3[nH]2)C1=N	-1%	-3%	72	-1%	1%	47*
O=C(Nc1ccc(Br)cn1)c1cccc2ccccc12	.	-3%	.	.	.	.
Cc1nc(/C(N)=N/OC(=O)c2ccc(Cl)cc2)c(C(F)(F)F)o1	0%	-6%	46*	-2%	?	46*
COC(=O)N1C(c2ccccc2)=Cc2ccccc2C1CC(C)=O (stereo not drawn)	.	.	.	3%[12.9 µM]	-7%[11.5 µM]	.
COc1cccc(/C=N/NC(=O)c2ccc3nc[nH]c3c2)c1O	-13%	-3%	31	18%	-6%	0
CSc1ccc(CCNc2ncnc3onc(-c4ccc(Cl)cc4)c23)cc1	0%	-3%	.	.	.	.
Cc1nn(C)c2c1c(C(F)(F)F)cc(=O)n2CC(=O)N1CCCCC1	0%	3%	.	.	.	.
COc1ccc(CCC(=O)NCCc2csc(-c3ccc(C(F)(F)F)cc3)n2)cc1	8%	-13%	.	.	.	.
O=C(Nc1cnc2ccccc2c1)c1ccncc1	85%	1%	183*	-1%	1%	73*

From PubChem
